# Experiments:
# Test in all cases: PBM binding z-score (relative to random genomic background probes); higher = stronger binding; sequences stand for … in GC…GCGATTGACAGCGTAGAATGAAGG
# [1] = test system: FXR:RXRa (NR concentration 270 nM, RXRa partner concentration 90 nM)
# Outline: (§1)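 Custom Agilent 4×180K protein-binding microarrays carried double-stranded probes. Their 34-nt variable regions held direct-repeat seeds, single-nucleotide variants, half-site ablations and random human genomic background sequences. Arrays were incubated 1 h with ligand-free nuclear receptor dimers in PBS pH 7.4, 2% milk, 0.02% Triton X-100, 1 mM DTT, 0.2 mg/mL BSA and 0.4 mg/ml salmon testes DNA. Antibodies against each partner (one per run) detected binding, and scanned fluorescence was regression-normalized. Binding z-scores use random background probes as reference.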
# [2] = test system: LXRa:RXRa (NR concentration 270 nM, RXRa partner concentration 90 nM)
# Outline: as §1
# [3] = test system: LXRa homodimer (NR concentration 270 nM)
# Outline: as §1
# [4] = test system: LXRb:RXRa (NR concentration 270 nM, RXRa partner concentration 90 nM)
# Outline: as §1
# [5] = test system: LXRb homodimer (NR concentration 270 nM)
# Outline: as §1
# [6] = test system: PPARa:RXRa (NR concentration 270 nM, RXRa partner concentration 90 nM)
# Outline: as §1
# [7] = test system: PPARg:RXRa (NR concentration 180 nM, RXRa partner concentration 90 nM)
# Outline: as §1
# [8] = test system: PPARg:RXRa 270nM:90nM, anti-RXR (NR concentration 270 nM, RXRa partner concentration 90 nM)
# Outline: as §1
# [9] = test system: PPARg:RXRa 30nM:10nM, anti-RXR (NR concentration 30 nM, RXRa partner concentration 10 nM)
# Outline: as §1
# [10] = test system: PPARg:RXRa 90nM:30nM, anti-RXR (NR concentration 90 nM, RXRa partner concentration 30 nM)
# Outline: as §1
# [11] = test system: PPARg:RXRa DBDmut IVT, anti-RXR (DBD mutation: RXRa K156A/R161A, NR concentration 270 nM, RXRa partner concentration 90 nM)
# Outline: as §1
# [12] = test system: PPARg:RXRa IVT, anti-PPARg (NR concentration 270 nM, RXRa partner concentration 90 nM)
# Outline: as §1
# [13] = test system: PPARg DBDmut:RXRa IVT, anti-PPARg (DBD mutation: PPARg1 K132A/R137A, NR concentration 270 nM, RXRa partner concentration 90 nM)
# Outline: as §1
# [14] = test system: PPARg DBDmut IVT, anti-PPARg (DBD mutation: PPARg1 K132A/R137A, NR concentration 270 nM)
# Outline: as §1
# [15] = test system: PPARg homodimer (NR concentration 180 nM)
# Outline: as §1
# [16] = test system: PXR:RXRa (NR concentration 270 nM, RXRa partner concentration 90 nM)
# Outline: as §1
# [17] = test system: PXR homodimer (NR concentration 270 nM)
# Outline: as §1
# [18] = test system: RARa:RXR (NR concentration 270 nM, RXRa partner concentration 90 nM)
# Outline: as §1
# [19] = test system: RARa homodimer (NR concentration 270 nM)
# Outline: as §1
# [20] = test system: RARb:RXRa (NR concentration 270 nM, RXRa partner concentration 90 nM)
# Outline: as §1
Sequence,PBM binding z-score [1],PBM binding z-score [2],PBM binding z-score [3],PBM binding z-score [4],PBM binding z-score [5],PBM binding z-score [6],PBM binding z-score [7],PBM binding z-score [8],PBM binding z-score [9],PBM binding z-score [10],PBM binding z-score [11],PBM binding z-score [12],PBM binding z-score [13],PBM binding z-score [14],PBM binding z-score [15],PBM binding z-score [16],PBM binding z-score [17],PBM binding z-score [18],PBM binding z-score [19],PBM binding z-score [20]
AGAATGAGGGCAATGAGTTGATAGCACGGGTGGC,0.728,0.505,-0.515,-0.0914,-0.286,1.91,1.79,1.42,0.0297,0.697,4.59,3.33,0.634,0.0242,0.0668,1.89,5.25,0.357,0.124,2.04
GCTTACGGGTCATAGGTTATAGCATGAATAGAAT,5.98,4.32,0.326,4.2,0.262,5.87,9.25,7.94,6.8,8.53,3.9,5.19,2.06,1.56,2.24,3.94,0.0944,5.79,0.0988,3.51
CGAACTAGGTCATTGACACGACAGTGAATAGTAA,5.16,3.65,0.689,2.48,0.158,4.67,7.57,6.21,3.95,5.54,7.93,8.44,3.78,3.06,2.25,1.33,0.767,2.2,0.177,3.52
CCTACTGGGCCACGAAAGGTCATTGGTTCAGTGA,3.88,5.26,5.57,4.37,0.215,4.79,4.66,4.86,2.43,4.48,5.54,5.88,-0.165,-0.319,3.95,5.47,3.04,5.74,0.693,3.96
GCTCGTTGGTCAGTAAAAGGTCACACACCGGTCG,3.94,4.86,5.11,4.22,1.19,4.89,3.34,4.93,2.81,4.52,0.994,2.63,0.257,0.405,4.91,5.35,1.21,6.7,2.93,4.48
GTACCAAGGTGAATAGGTCCTTGATGAGTAGGCG,0.104,0.0189,-0.541,-0.255,-0.745,1.27,0.918,0.908,0.0599,0.237,1.68,1.9,-0.22,-0.0495,0.461,-0.118,-0.138,0.337,0.144,1.23
ACTATTAGTTGTGACGAGGGCAACCGATAGGTTG,-0.101,-0.0626,-0.0175,-0.0591,-0.181,0.388,0.623,0.256,-0.152,0.259,0.298,0.518,0.938,1.19,0.35,0.597,-0.0621,0.536,0.293,1.06

# Reference: the supplement of paper PMC6555819
